# According to the supplement of paper PMC4466140:
# Columns and labels:
# Test in all cases: SPOT peptide array binding signal intensity (averaged, normalized) (arbitrary units (background-subtracted, floor 0; scale differs between SH3 domains)); higher = stronger binding of the SH3 domain to the peptide
# AgAbp1 = target: AgAbp1
# Procedure, shortened: (§1)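 Four yeast species supplied the SH3 domains, which were expressed as GST fusions in E. coli BL21(DE3) and purified on glutathione Sepharose. Incubation with cellulose membranes carrying synthetic 15-mer peptides, cysteines exchanged for serines, ran overnight at 4°C at 10 μg/ml in TBS-based blocking buffer. Binding signal is reported as normalized, background-subtracted spot intensity averaged over replicates, in arbitrary units not shared between domains.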
# AgBbc1 = target: AgBbc1
# Procedure, shortened: as §1
# AgBem1-D1 = target: AgBem1-D1
# Procedure, shortened: as §1
# AgBzz1-D1 = target: AgBzz1-D1
# Procedure, shortened: as §1
# AgBzz1-D2 = target: AgBzz1-D2
# Procedure, shortened: as §1
# AgCyk3 = target: AgCyk3
# Procedure, shortened: as §1
# AgFus1 = target: AgFus1
# Procedure, shortened: as §1
# AgHof1 = target: AgHof1
# Procedure, shortened: as §1
# AgHse1 = target: AgHse1
# Procedure, shortened: as §1
# AgLsb1 = target: AgLsb1
# Procedure, shortened: as §1
# AgLsb4 = target: AgLsb4
# Procedure, shortened: as §1
# AgMyo5 = target: AgMyo5
# Procedure, shortened: as §1
# AgNbp2 = target: AgNbp2
# Procedure, shortened: as §1
# AgRvs167 = target: AgRvs167
# Procedure, shortened: as §1
# AgSho1 = target: AgSho1
# Procedure, shortened: as §1
# AgSla1-D1-D2 = target: AgSla1-D1-D2
# Procedure, shortened: as §1
# AgSla1-D3 = target: AgSla1-D3
# Procedure, shortened: as §1
# CaAbp1-D1 = target: CaAbp1-D1
# Procedure, shortened: as §1
# CaAbp1-D2 = target: CaAbp1-D2
# Procedure, shortened: as §1
# CaBbc1 = target: CaBbc1
# Procedure, shortened: as §1
# CaBem1-D1 = target: CaBem1-D1
# Procedure, shortened: as §1
# CaBzz1-D1 = target: CaBzz1-D1
# Procedure, shortened: as §1
# CaBzz1-D2 = target: CaBzz1-D2
# Procedure, shortened: as §1
# CaCyk3 = target: CaCyk3
# Procedure, shortened: as §1
# CaFus1 = target: CaFus1
# Procedure, shortened: as §1
# CaHof1 = target: CaHof1
# Procedure, shortened: as §1
# CaHse1 = target: CaHse1
# Procedure, shortened: as §1
# CaLsb1 = target: CaLsb1
# Procedure, shortened: as §1
# CaLsb4 = target: CaLsb4
# Procedure, shortened: as §1
# CaMyo5 = target: CaMyo5
# Procedure, shortened: as §1
# CaNbp2 = target: CaNbp2
# Procedure, shortened: as §1
# CaRvs167 = target: CaRvs167
# Procedure, shortened: as §1
# CaRvs167-3 = target: CaRvs167-3
# Procedure, shortened: as §1
# CaSho1 = target: CaSho1
# Procedure, shortened: as §1
# CaSla1-D1-D2 = target: CaSla1-D1-D2
# Procedure, shortened: as §1
# CaSla1-D3 = target: CaSla1-D3
# Procedure, shortened: as §1
# ScAbp1 = target: ScAbp1
# Procedure, shortened: as §1
# ScBbc1 = target: ScBbc1
# Procedure, shortened: as §1
# ScBem1-D1 = target: ScBem1-D1
# Procedure, shortened: as §1
# ScBzz1-D1 = target: ScBzz1-D1
# Procedure, shortened: as §1
# ScBzz1-D2 = target: ScBzz1-D2
# Procedure, shortened: as §1
# ScCyk3 = target: ScCyk3
# Procedure, shortened: as §1
# ScFus1 = target: ScFus1
# Procedure, shortened: as §1
# ScHof1 = target: ScHof1
# Procedure, shortened: as §1
# ScHse1 = target: ScHse1
# Procedure, shortened: as §1
# ScLsb1 = target: ScLsb1
# Procedure, shortened: as §1
# ScLsb2 = target: ScLsb2
# Procedure, shortened: as §1
# ScLsb3 = target: ScLsb3
# Procedure, shortened: as §1
# ScLsb4 = target: ScLsb4
# Procedure, shortened: as §1
# ScMyo3 = target: ScMyo3
# Procedure, shortened: as §1
# ScMyo5 = target: ScMyo5
# Procedure, shortened: as §1
# ScNbp2 = target: ScNbp2
# Procedure, shortened: as §1
# ScPex13 = target: ScPex13
# Procedure, shortened: as §1
# ScRvs167 = target: ScRvs167
# Procedure, shortened: as §1
# ScSho1 = target: ScSho1
# Procedure, shortened: as §1
# ScSla1-D1-D2 = target: ScSla1-D1-D2
# Procedure, shortened: as §1
# ScSla1-D3 = target: ScSla1-D3
# Procedure, shortened: as §1
# SpAbp1-D1 = target: SpAbp1-D1
# Procedure, shortened: as §1
# SpBbc1 = target: SpBbc1
# Procedure, shortened: as §1
# SpBzz1-D1 = target: SpBzz1-D1
# Procedure, shortened: as §1
# SpBzz1-D2 = target: SpBzz1-D2
# Procedure, shortened: as §1
# SpCyk3 = target: SpCyk3
# Procedure, shortened: as §1
# SpHof1 = target: SpHof1
# Procedure, shortened: as §1
# SpHof1-2 = target: SpHof1-2
# Procedure, shortened: as §1
# SpHof1-3 = target: SpHof1-3
# Procedure, shortened: as §1
# SpHse1 = target: SpHse1
# Procedure, shortened: as §1
# SpLsb1 = target: SpLsb1
# Procedure, shortened: as §1
# SpLsb4 = target: SpLsb4
# Procedure, shortened: as §1
# SpMyo1 = target: SpMyo1
# Procedure, shortened: as §1
# SpNbp2 = target: SpNbp2
# Procedure, shortened: as §1
# SpPex13 = target: SpPex13
# Procedure, shortened: as §1
# SpRvs167 = target: SpRvs167
# Procedure, shortened: as §1
# SpSla1-D1-D2 = target: SpSla1-D1-D2
# Procedure, shortened: as §1
# SpSla1-D3 = target: SpSla1-D3
# Procedure, shortened: as §1
binder,measurement,setting,value
NAGIRPKFILALNDE,SPOT peptide array binding signal intensity,AgAbp1,≤ 0
same,SPOT peptide array binding signal intensity,AgBbc1,2.75
same,SPOT peptide array binding signal intensity,AgBem1-D1,11.5
same,SPOT peptide array binding signal intensity,AgBzz1-D1,44
same,SPOT peptide array binding signal intensity,AgBzz1-D2,77
same,SPOT peptide array binding signal intensity,AgCyk3,7
same,SPOT peptide array binding signal intensity,AgFus1,68
same,SPOT peptide array binding signal intensity,AgHof1,13.8
same,SPOT peptide array binding signal intensity,AgHse1,616
same,SPOT peptide array binding signal intensity,AgLsb1,2
same,SPOT peptide array binding signal intensity,AgLsb4,25
same,SPOT peptide array binding signal intensity,AgMyo5,1
same,SPOT peptide array binding signal intensity,AgNbp2,0.5
same,SPOT peptide array binding signal intensity,AgRvs167,2.33
same,SPOT peptide array binding signal intensity,AgSho1,9.5
same,SPOT peptide array binding signal intensity,AgSla1-D1-D2,3
same,SPOT peptide array binding signal intensity,AgSla1-D3,4
same,SPOT peptide array binding signal intensity,CaAbp1-D1,≤ 0
same,SPOT peptide array binding signal intensity,CaAbp1-D2,≤ 0
same,SPOT peptide array binding signal intensity,CaBbc1,1.5
same,SPOT peptide array binding signal intensity,CaBem1-D1,1
same,SPOT peptide array binding signal intensity,CaBzz1-D1,72
same,SPOT peptide array binding signal intensity,CaBzz1-D2,26.2
same,SPOT peptide array binding signal intensity,CaCyk3,2
same,SPOT peptide array binding signal intensity,CaFus1,1120
same,SPOT peptide array binding signal intensity,CaHof1,1
same,SPOT peptide array binding signal intensity,CaHse1,6.5
same,SPOT peptide array binding signal intensity,CaLsb1,1
same,SPOT peptide array binding signal intensity,CaLsb4,≤ 0
same,SPOT peptide array binding signal intensity,CaMyo5,27.2
same,SPOT peptide array binding signal intensity,CaNbp2,122
same,SPOT peptide array binding signal intensity,CaRvs167,1.17
same,SPOT peptide array binding signal intensity,CaRvs167-3,17
same,SPOT peptide array binding signal intensity,CaSho1,222
same,SPOT peptide array binding signal intensity,CaSla1-D1-D2,≤ 0
same,SPOT peptide array binding signal intensity,CaSla1-D3,10.8
same,SPOT peptide array binding signal intensity,ScAbp1,≤ 0
same,SPOT peptide array binding signal intensity,ScBbc1,≤ 0
same,SPOT peptide array binding signal intensity,ScBem1-D1,1
same,SPOT peptide array binding signal intensity,ScBzz1-D1,43
same,SPOT peptide array binding signal intensity,ScBzz1-D2,19
same,SPOT peptide array binding signal intensity,ScCyk3,54.5
same,SPOT peptide array binding signal intensity,ScFus1,159
same,SPOT peptide array binding signal intensity,ScHof1,≤ 0
same,SPOT peptide array binding signal intensity,ScHse1,628
same,SPOT peptide array binding signal intensity,ScLsb1,1.5
same,SPOT peptide array binding signal intensity,ScLsb2,≤ 0
same,SPOT peptide array binding signal intensity,ScLsb3,≤ 0
same,SPOT peptide array binding signal intensity,ScLsb4,≤ 0
same,SPOT peptide array binding signal intensity,ScMyo3,2.5
same,SPOT peptide array binding signal intensity,ScMyo5,≤ 0
same,SPOT peptide array binding signal intensity,ScNbp2,23.5
same,SPOT peptide array binding signal intensity,ScPex13,≤ 0
same,SPOT peptide array binding signal intensity,ScRvs167,≤ 0
same,SPOT peptide array binding signal intensity,ScSho1,158
same,SPOT peptide array binding signal intensity,ScSla1-D1-D2,≤ 0
same,SPOT peptide array binding signal intensity,ScSla1-D3,6.5
same,SPOT peptide array binding signal intensity,SpAbp1-D1,≤ 0
same,SPOT peptide array binding signal intensity,SpBbc1,4
same,SPOT peptide array binding signal intensity,SpBzz1-D1,201
same,SPOT peptide array binding signal intensity,SpBzz1-D2,≤ 0
same,SPOT peptide array binding signal intensity,SpCyk3,2
same,SPOT peptide array binding signal intensity,SpHof1,28.8
same,SPOT peptide array binding signal intensity,SpHof1-2,19
same,SPOT peptide array binding signal intensity,SpHof1-3,214
same,SPOT peptide array binding signal intensity,SpHse1,481
same,SPOT peptide array binding signal intensity,SpLsb1,≤ 0
same,SPOT peptide array binding signal intensity,SpLsb4,≤ 0
same,SPOT peptide array binding signal intensity,SpMyo1,≤ 0
same,SPOT peptide array binding signal intensity,SpNbp2,16.5
same,SPOT peptide array binding signal intensity,SpPex13,4
same,SPOT peptide array binding signal intensity,SpRvs167,3.5
same,SPOT peptide array binding signal intensity,SpSla1-D1-D2,4
same,SPOT peptide array binding signal intensity,SpSla1-D3,≤ 0
